Assay results taken from PubChem BioAssay AID602296 (Broad Institute, 2012).
Hit rate of the full screen: of about 2,000 compounds, about 190 (9.5%) were called active. Not shown: some 14% with an inconclusive outcome.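 The calls were made as follows: active = fitted activation curve crossing 40% at a concentration no higher than the sample's top valid tested dose; inconclusive = flat fitted curve at 30% to 70% activation, or poor curve fit; inactive = signal decrease, flat curve within 30%, or the rest.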 A selection follows.

Test: HSF-1 reporter activators over prolonged exposure, confirmation, cell-based, mouse, luciferase, cherry-pick, dose (AID 602296);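 also: test compounds applied by themselves with no MG132 co-treatment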
Settings: NIH3T3-HGL HSF-1 response element luciferase, 48 h; series mostly up to 26 µM; activation: at the top concentration

activation, inactive:
CC12CCC(=O)N1C(C(=O)Nc1cccc3ccccc13)CS2 (stereo unspecified) -1.65%
COc1ccc(CNCC(O)COc2ccc(C(C)(C)c3ccccc3)cc2)cc1 (stereo unspecified) -44.6%
COc1ccc(Cl)cc1NC(=O)CCc1nc(-c2ccccc2F)no1 -32.6%
Cc1ccc(-c2ccc(=O)[nH]n2)cc1 6.96%
c1ccc(Cn2nnnc2C(c2cccs2)N2CCc3ccccc3C2)cc1 (stereo unspecified) -61.7%
COc1ccc(N/C=C(\C=C\C#N)S(=O)(=O)c2ccccc2)cc1 2.06%
Cc1cccc(NC(=S)N(CCN(C)C)C(C)c2cccnc2)c1 (stereo unspecified) -1.67%
COCCOC(=O)C1=C(C)NC(C)=C(C(=O)OCCOC)C1/C=C/c1ccccc1OC -6.58%
COc1ccc(C(=O)COC(=O)c2cccnc2SC)cc1 -0.632%
CCOc1ccc(S(=O)(=O)NNC(=S)Nc2ccc(Br)cc2)cc1 0.555%
CCOC(=O)c1c(NC(C)=O)sc2c1CCC(C=NCCCN(CC)CC)=C2Sc1ccccc1 13%
O=C(c1ccc(Br)cc1)N1CCCC(c2nc(-c3cccs3)no2)C1 (stereo unspecified) -37.2%
Cc1[nH]c2ccccc2c1CN1CCN(c2ccccn2)CC1 -15.3%
CCOc1ccc(NC(=O)C2CC(=O)N3CCCN=C3S2)cc1 (stereo unspecified) -13.2%
CCOC(=O)c1nnc(-c2ccccc2)nc1Sc1ccccc1Cl -101%
CCC(NC(=O)/C(=C\c1ccc2c(c1)OCO2)NC(C)=O)C(=O)O (stereo unspecified) -1.08%
Cc1cc(NC(=O)CSc2nc3c(cc2C#N)CCC3)no1 -57.8%
Cc1nonc1C1CCCN1Cc1cn[nH]c1-c1ccc(-c2ccccc2)cc1 (stereo unspecified) -16.4%
Cc1ccc2c(CN3CCN(S(=O)(=O)/C=C/c4ccccc4)CC3)cc(=O)oc2c1 -1.07%
O=C1C2CCCCC2C(=O)N1Cc1ccccc1 (stereo unspecified) -6.54%
CC(C)C(C)N(Cc1ccc(C(=O)O)cc1)C(=O)c1ccc2ccccc2n1 (stereo unspecified) -7.06%
O=C(Nc1ccn(Cc2ccccc2F)n1)c1ccc(COc2ccc(Cl)cc2Cl)o1 -41.2%
Cn1c(CN2CCN(c3ccc(Cl)cc3)CC2)nc2ccccc21 7.35%
Brc1ccc(CSc2nnc(-c3ccccn3)n2Cc2ccco2)cc1 -64.8%
CSc1nc(S(=O)(=O)c2ccc(C)cc2)c(Cl)s1 4.27%
COc1ccc(CCNCc2cc(C)n(-c3ccc(OC)cc3)c2C)cc1 -9.47%
Cc1cc(C(=O)N/N=C/c2ccc([N+](=O)[O-])s2)c2ccccc2n1 -39.8%
Clc1ccc(-n2cc(COCc3ccccc3)nn2)cc1 -82.4%
COc1ccc(Cl)cc1N(CC(=O)Nc1ccccc1SC)S(C)(=O)=O 5.09%
COc1ccc(OC)c(S(=O)(=O)Nc2ccccc2O)c1 -3.47%
CCOC(=O)/C=C/C(=O)OCC(=O)NC(c1ccccc1)c1ccccc1 -43.9%
